Source: PubChem BioAssay (several laboratories)
TPT1 inhibitor – C. albicans TPT1 enzyme inhibition; recombinant caTPT1, FP RNA substrate dephosphorylation; inhibition, % at 5 µM; hit rate 0.81% among 300,000; AID 1962;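 active = inhibition above the mean of all tested compounds plus 3 SD, set per screening campaign, cut at about 24% in these data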
CRFBP-R2 agonist – agonists of human CRF-binding protein/CRF-R2 receptor complex; activation, % at 13.2 µM; HEK293 CRF-R2/CRF-BP, calcium dye fluorescence (FLIPR); percent of saturating CRF peptide response; hit rate 0.46% among 350,000; AID 588473;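 active = activation of at least 50%, plus an integration ratio under a set limit after plate pattern correction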
CRFBP-R2 block – CRF-BP/CRF-R2 complex antagonism | hit rate 0.59% among 350,000 | AID 588475 | HEK293 CRF-R2/CRF-BP, CRF-induced calcium fluorescence | inhibition, % at 11.8 µM;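 active = inhibition of the ligand-induced calcium signal above about 50% at the single tested concentration, limit read from the data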
Myeloid diff MLP – promotes myeloid progenitor differentiation | hit rate 1% among 360,000 | ER-HoxA9 myeloid progenitors, lysozyme-GFP differentiation, flow cytometry | calls only at 10 µM;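 active = normalized GFP-positive differentiation at or above the plate's own cutoff, the solvent-only control mean plus 3 SD; inconclusive = no clear call, values can overlap the other calls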;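 note: cells exposed to compound for four days before flow analysis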
IDE cell activ – IDE (human) activation, cell-based. hit rate 0.073% among 340,000. P14735. activation, % at 5.96 µM. HEK cells, FAbeta-B cleavage, fluorescence polarization; 0% vehicle, 100% cell-free pure enzyme wells;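 active = activation above the mean of all tested compounds plus 3 SD, set per screening campaign, cut at about 17% in these data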
IDE inh – inhibits human insulin-degrading enzyme in HEK cells; AID 434962; P14735; hit rate 0.41% among 320,000; FAbetaB cleavage, fluorescence polarization; inhibition, % at 5.59 µM;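 active = percent inhibition above the average of all tested compounds plus 3 SD, set per screening campaign, cut at about 16% in these data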;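 note: IDE supplied by intact live HEK cells; FP after avidin binding of uncleaved biotin substrate so inhibition keeps polarization high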
Numbers stand for hits; - = inactive; ? = inconclusive; . = not tested or not shown; + = active, no number. Rows were chosen to be rich in hits. Some 2.6% of all compounds tested hit in one or more screens of this group.

SMILES	TPT1 inhibitor	CRFBP-R2 agonist	CRFBP-R2 block	Myeloid diff MLP	IDE cell activ	IDE inh
COCCCNC(=O)C[C@H]1C[C@H](C(=O)N2CCCCC2)[C@@]2(C)c3[nH]c4ccc(Cl)cc4c3CCN2C1=O	.	-	-	+	-	.
CCc1oc2ccccc2c1C(=O)c1cc(Br)c(O)c(Br)c1	-	-	54.8	-	-	-
Cc1cc(C)nc(SC2=CS(=O)(=O)c3ccccc32)n1	-	-	-	+	-	-
O=C(O)c1ccc(NC2=C(Cl)C(=O)c3ccccc3C2=O)cc1	-	-	101	-	-	-
Cc1nc(N)nc(N)c1CCCc1ccc(Cl)c(Cl)c1	-	-	-	?	-	-
O=C(CNC(=O)c1ccco1)N=Nc1c(O)[nH]c2ccc(Br)cc12	-	-	-	+	-	-
Cc1cc(-c2ccco2)c(C#N)c2nc3ccccc3n12	-	-	-	+	-	-
CC(C)N1C(=O)c2ccccc2NC(=O)C1C(=O)NCc1cccc(C(F)(F)F)c1 (centres undefined)	.	.	.	-	.	.
COc1ccc(-c2nc3cc(NC(=O)c4ccc5c(c4)OCO5)ccc3o2)cc1	-	-	-	-	-	-
COc1cccc(C(=O)Nc2cc(C(=O)NCc3ccc(C)cc3)ccc2N2CCC3(CC2)CC(c2cccc(Br)c2)=NO3)c1	-	-	66	-	-	-
CC1Cc2cc(-c3csc(NC(=O)Cc4ccccc4)n3)ccc2N1S(C)(=O)=O (centres undefined)	-	-	-	+	-	-
COc1ccc(/C=C2\SC(=S)N(CC(=O)NCCO)C2=O)cc1	-	-	60	-	-	-
COc1ccc(OC)c(NC(=O)C2(C)CCN2C(=O)C(C)(C)c2ccccc2)c1 (centres undefined)	.	.	.	-	.	.
COC(=O)c1ccc(CSc2nc3ccccc3c(=O)n2-c2ccccc2)o1	-	-	52.6	-	-	-
COc1ccccc1C1C=C(c2ccc(Cl)cc2)Nc2nc(NS(C)(=O)=O)nn21 (centres undefined)	-	.	.	.	.	-
Cc1ccc(CN2CCN(/N=C/c3ccc(C(=O)O)cc3)CC2)cc1	-	-	-	-	-	-
c1ccc(-c2csc3nnc(SCc4ccc5c(c4)OCO5)n23)cc1	-	-	-	+	-	-
O=C1c2cccc([N+](=O)[O-])c2C(=O)N1CCO	-	-	-	+	-	-
CSc1ccc(Cn2c(C)c(C(=O)NCc3ccc(C(C)C)cc3)sc2=O)cc1	.	.	.	-	.	.
Nc1nc(-c2ccccc2)c(CC(=O)O)s1	.	-	-	-	.	.
CCc1c(O)nc(SCC(=O)N2CCc3cc(OC)c(OC)cc3[C@@H]2C)[nH]c1=O	-	-	-	-	-	-
O=C(N/N=C/c1ccccc1)c1ccc(CN2C(=O)c3cccc4cccc2c34)cc1	-	-	-	-	-	-
CCc1nc2ccc(C(=O)Nc3cccc(NS(C)(=O)=O)c3)cn2c1N(C)CCN1CCOCC1	.	.	.	-	.	.
Cc1csc(NC(=O)C2(C)CCN2C(=O)C(C)C)c1C#N (centres undefined)	.	.	.	-	.	.
Nc1c(C(=O)NCc2ccccc2)c2nc3ccccc3nc2n1-c1ccc2c(c1)OCO2	-	-	-	+	-	-
SMILES	TPT1 inhibitor	CRFBP-R2 agonist	CRFBP-R2 block	Myeloid diff MLP	IDE cell activ	IDE inh
CCCNC(=O)C1CC(=O)N(c2ccc(OCC)cc2)C1 (centres undefined)	-	-	55.8	?	-	-
O=[N+]([O-])c1ccc(NN=Cc2ccccc2O)nc1	.	-	-	?	-	.
C[C@@H](NC(=O)/C(C#N)=C/c1ccc(O)c(O)c1)c1ccccc1	-	-	-	-	-	-
COC(=O)Nc1ccc2c(c1)N(C(=O)CCCl)c1ccccc1S2	.	-	-	+	-	.
O=C(Cn1cnc([N+](=O)[O-])n1)NCCO	-	-	-	-	-	-
CC(=O)Nc1cccc(-c2ccnc3c2CC(C)(C(=O)NCc2ccc(F)c(F)c2)O3)c1 (centres undefined)	.	.	.	+	.	.
CCN1CCN(S(=O)(=O)c2ccc(Cl)c(C(=O)N(C)CCOc3ccc(Cl)cc3)c2)CC1	-	-	-	-	-	-
N#C/C(=N\Nc1ccccc1Cl)C(=O)c1ccccc1	-	-	85.1	-	-	-
COc1ccc(CN2CCSCC2)cc1C	-	69.3	-	-	-	-
CCC(C)NS(=O)(=O)c1cc2c3c(c1)CCN3C(=O)CC2 (centres undefined)	-	-	-	?	-	-
CC(C)(C)OC(=O)N1CCCN(C(=O)Nc2cccc(Cl)c2)CC1	-	-	113	-	.	-
O=C(COc1nc2ccccc2nc1N1CCOCC1)Nc1cccc(S(=O)(=O)N2CCCCC2)c1	-	-	-	-	-	-
CN(C)c1ccc(NC(=O)COC(=O)c2ccc3c(c2)OCO3)cc1	.	-	-	.	-	-
NNC(=O)c1oc2ccccc2c1-n1cccc1	-	-	-	-	-	-
Clc1ccccc1N=Nc1ccccn1	.	63.2	-	-	-	.
Cc1nn(-c2ccccc2)c(Cl)c1CN(C(=O)CCl)c1ccc(Cl)cc1	-	-	78	-	-	-
O=c1[nH]cccc1-c1nc2ccccc2n1Cc1ccccc1F	-	-	-	-	-	-
O=C(NS(=O)(=O)Nc1ccccc1)C1=C(N2CCCC2)COC1=O	.	-	-	-	34	-
CCn1ncc(/C=C2/SC(=S)NC2=O)c1C	-	-	-	-	-	-
O=C(NC(=S)Nc1ccc(Cl)c(C(=O)O)c1)c1cccc(COc2ccccc2)c1	-	-	-	-	-	-
O=C(CCSc1ccccc1)Nc1ccc(OCc2ccccc2)cc1	-	-	-	-	-	-
Cc1ccc(CN2CCN(/N=C/C(Br)=C\c3ccccc3)CC2)cc1	-	129.0	-	-	.	-
COc1cc(OC)cc(C2=Cc3ccccc3C(CC(=O)c3ccco3)N2c2ccc(-c3cncnc3)cc2)c1 (centres undefined)	.	.	.	-	.	.
Cc1ccc(C)c(OCc2ccc(C(=O)NN)o2)c1	-	-	-	+	-	-
COc1ccccc1N1CCN(Cc2cc(=O)oc3cc(C)ccc23)CC1	.	.	.	-	.	.
CSc1nsc2nc(=O)c(/C=C3\C(C)=Nc4ccc(C)cc43)c(N)n12	-	-	-	-	-	-
CC(/C=C/c1ccc(N(C)C)cc1)=N\N=C1\NC(=O)CC(C(=O)Nc2ccccc2)S1 (centres undefined)	-	-	-	-	-	-
COCCNC(=O)C(c1cccc(OC)c1)N(C(=O)Cn1nnc2ccccc21)c1cccnc1 (centres undefined)	-	-	-	-	-	-
COc1ccc(CCNC2CC(=O)N(CCc3ccc(OC)c(OC)c3)C2=O)cc1OC (centres undefined)	.	-	-	-	-	.
